Data: PubChem BioAssay (NCATS)
Inconclusive results are not listed. Activity calls are given as the source filed them. Calls come from the whole dose curve; as a rule, active = well fitted curve in the direction sought with a large enough effect; inconclusive = small, poorly fitted or top-dose-only effect, or another doubt; inactive = no such curve, though single readings can be large; an effect the other way counts as inactive or inconclusive.

What was measured:
[1] = tested on: NIH3T3; test: qHTS assay to identify novel small-molecules to repurpose for Merkel cell carcinoma treatment (AID 1296009); details: MCC and control cell lines, CellTiter-Glo viability, 72 h; series mostly up to 44.8 µM; note: nearly all actives have a fitted effect of over 60% in size
How it was run: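 CellTiter-Glo luminescence after 72 hr compound exposure at 37 degree celsius gave cell viability. Libraries NPC and MIPE were run as 8- and 11-point dose responses; RLUs normalized to DMSO (negative) and no-cell (cytotoxicity) controls.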

[2] = tested on: C33A; test: Primary qHTS to identify gynecologic anti-cancer compounds using libraries of approved drugs and bioactive compounds (AID 1345084); details: Gynecologic cancer cell panel viability, ATPlite luminescence, 48 h; series mostly up to 57.5 µM; note: nearly all actives have a fitted effect of over 55% in size
How it was run: (§1)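 Cells, 1,000 per well, were allowed to settle for 16 h at 37 C before compound addition. Five concentrations were tested for 48 h, and viability was read by ATPlite luminescence after 15 min at room temperature.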

[3] = tested on: CAOV3; test: as above; details: Gynecologic cancer cell panel viability, ATPlite luminescence, 48 h; series mostly up to 57.5 µM
How it was run: as §1

[4] = tested on: CASKI; test: as above; details: Gynecologic cancer cell panel viability, ATPlite luminescence, 48 h; series mostly up to 57.5 µM
How it was run: as §1

[5] = tested on: Es-2; test: as above; details: Gynecologic cancer cell panel viability, ATPlite luminescence, 48 h; series mostly up to 57.5 µM
How it was run: as §1

[6] = tested on: HeLa; test: as above; details: Gynecologic cancer cell panel viability, ATPlite luminescence, 48 h; series mostly up to 57.5 µM
How it was run: as §1

[7] = tested on: Hek293T; test: as above; details: Gynecologic cancer cell panel viability, ATPlite luminescence, 48 h, control line for the selectivity index; series mostly up to 57.5 µM
How it was run: as §1

[8] = tested on: JEG-3; test: as above; details: Gynecologic cancer cell panel viability, ATPlite luminescence, 48 h; series mostly up to 57.5 µM
How it was run: as §1

[9] = tested on: OV90; test: as above; details: Gynecologic cancer cell panel viability, ATPlite luminescence, 48 h; series mostly up to 57.5 µM
How it was run: as §1

[10] = tested on: PA-1; test: as above; details: Gynecologic cancer cell panel viability, ATPlite luminescence, 48 h; series mostly up to 57.5 µM
How it was run: as §1

[11] = tested on: SKOV3; test: as above; details: Gynecologic cancer cell panel viability, ATPlite luminescence, 48 h; series mostly up to 57.5 µM
How it was run: as §1

[12] = tested on: Tov-21-G; test: as above; details: Gynecologic cancer cell panel viability, ATPlite luminescence, 48 h; series mostly up to 57.5 µM
How it was run: as §1

[13] = tested on: Tov112D; test: as above; details: Gynecologic cancer cell panel viability, ATPlite luminescence, 48 h; series mostly up to 57.5 µM
How it was run: as §1

Measured: Potency

CCOc1ccc(S(=O)(=O)N2CCCCCC2)c2ccccc12
inactive: [1] | [2] | [3] | [4] | [5] | [6] | [7] | [8] | [9] | [10] | [11] | [12] | [13]

CNCCC(c1cccs1)c1ccc(O)c2ccccc12 (configuration not stated)
inactive: [1] | [2] | [3] | [4] | [5] | [6] | [7] | [10] | [12] | [13]

CNC(C)C(=O)NC(C(=O)N1CCCC1C(=O)Nc1snnc1-c1ccccc1)C1CCCCC1 (configuration not stated)
inactive: [1] | [2] | [3] | [4] | [5] | [6] | [7] | [8] | [9] | [10] | [13]

Cn1cc(C2=C(c3coc4ccccc34)C(=O)NC2=O)c2cc(Br)ccc21
inactive: [1] | [2] | [3] | [4] | [5] | [6] | [7] | [9] | [10] | [11] | [12] | [13]

O=S(=O)(N[C@H]1CCCC[C@@H]1N1CCOCC1)c1ccc(Cl)cc1
inactive: [1] | [2] | [3] | [4] | [5] | [6] | [7] | [8] | [10] | [11] | [12] | [13]

COCC(c1ccc(C(F)(F)F)cc1)N1CCN(C2(C)CCN(C(=O)c3c(C)ncnc3C)CC2)CC1C (configuration not stated)
inactive: [1] | [2] | [3] | [4] | [5] | [6] | [7] | [8] | [9] | [10] | [12] | [13]

CC1CCCC(O)CCC/C=C/c2cc(OS(=O)(=O)O)cc(O)c2C(=O)O1 (configuration not stated)
inactive: [1] | [2] | [3] | [4] | [5] | [6] | [7] | [8] | [9] | [10] | [11] | [12] | [13]

Cc1cc(C(=O)Cn2cc(C#N)ccc2=O)c(C)n1Cc1ccccc1
inactive: [1] | [2] | [3] | [4] | [5] | [6] | [8] | [9] | [10] | [11] | [12] | [13]

O=C(NCC1CCN(Cc2cccc(Cl)c2)CC1)[C@@H]1CCCN(c2ncnc3c2nc2n3CCCC2)C1
inactive: [1] | [2] | [3] | [4] | [5] | [6] | [7] | [8] | [9] | [10] | [11] | [12] | [13]

CC(C)(C)c1ccc2c(c1)CC[C@H]2NC(=O)Nc1cccc2[nH]ncc12
inactive: [1] | [2] | [3] | [4] | [5] | [6] | [7] | [8] | [9] | [11] | [12] | [13]

O=C(Nc1ccn(Cc2ccc(O)cc2C(F)(F)F)n1)c1c(F)cccc1F
inactive: [1] | [2] | [3] | [4] | [5] | [7] | [8] | [9] | [10] | [11] | [12] | [13]

CCCCc1ccc(NS(=O)(=O)c2ccc(F)cc2)cc1
inactive: [1] | [2] | [3] | [4] | [5] | [6] | [7] | [8] | [9] | [10] | [11] | [12] | [13]

Cc1c(Cl)cccc1S(=O)(=O)Nc1nc(NCCc2ccccc2)nc2c1CN(Cc1ccccc1)CC2
inactive: [1] | [2] | [3] | [4] | [5] | [6] | [7] | [8] | [9] | [10] | [11] | [12] | [13]

COc1cc(N(C)CCN(C)C)c(N)cc1Nc1nccc(-c2cn(C)c3ccccc23)n1
inactive: [1] | [2] | [3] | [4] | [5] | [6] | [7] | [8] | [9] | [10] | [11] | [12] | [13]

CN(C)C(CCOc1cccc2ccccc12)c1ccccc1 (configuration not stated)
inactive: [1] | [2] | [3] | [4] | [5] | [6] | [7] | [8] | [10] | [12] | [13]

COc1cc(F)c(C(C)C)cc1-c1ccc(C(F)(F)F)cc1CN1C(=O)OC(c2cc(C(F)(F)F)cc(C(F)(F)F)c2)C1C (configuration not stated)
inactive: [1] | [2] | [3] | [4] | [5] | [6] | [7] | [8] | [9] | [10] | [12] | [13]

CCN1C(C)(C)CC(Oc2ccc(C(=O)Nc3ccc(NC(=O)Nc4cc(C(C)(C)C)on4)cc3)nc2)CC1(C)C
inactive: [1] | [2] | [3] | [4] | [5] | [6] | [7] | [8] | [9] | [10] | [12] | [13]

Cc1cc(F)ccc1[C@H]1C[C@@H](N2CCN3C(=O)CC[C@H]3C2)CCN1C(=O)N(C)[C@H](C)c1cc(C(F)(F)F)cc(C(F)(F)F)c1
inactive: [1] | [2] | [3] | [4] | [5] | [6] | [8] | [9] | [10] | [12] | [13]
